The values below come from PubChem BioAssay.

Test [1] can be described thus: inhibitors of TNFa-induced NFkB p65 translocation, primary screen, imaging, HUVEC, MLSMR starter and 10KST1 sets (AID 438;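 active = inhibition above 20% together with a positive visual image hit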;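 note: compound added about 3h40 before a 20 min TNFalpha stimulation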;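 for inhibition: signal is the nuclear over cytoplasmic p65 intensity ratio per well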). To be noted: HUVEC TNFa-induced p65 nuclear translocation; cell count: measured here: nuclei count (cytotoxicity indicator), at 2.08 µM; inhibition: at 2 µM, stronger effect = higher value, 0% TNFa-plus-vehicle, 100% no-TNFa wells.
The nature of test [2]: inhibitors of mutant huntingtin aggregation, primary screen, imaging, exon1htt(103Q)mCFP cells, high-content imaging (AID 483;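 active = visual image review flags a hit and inhibition of aggregation exceeds 20%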;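 note: compound exposure lasted 3 days before fixation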;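 for nuclei count: percent of the per-plate median nuclei count of sample wells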). The conditions noted are these: exon1htt(103Q)mCFP cell line, aggregate imaging, at 2 µM; inhibition of aggregation: stronger effect = higher value; nuclei count: measured here: cell count, toxicity.
Test [3] in a line: inhibitors of E-selectin induction by TNFa, primary screen, imaging, HUVEC, immunofluorescence, MLSMR starter and 10KST1 sets (AID 487;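 active = visually confirmed hit in the image check and inhibition above 20%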;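 for inhibition: signal is fraction of cell area covered by stained E-selectin grains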;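 for nuclei count: 100% = median nuclei count of all wells on the same plate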). To be noted: HUVEC TNFalpha-induced E-selectin immunofluorescence imaging, at 2 µM; inhibition: stronger effect = higher value; nuclei count: measured here: cell number, toxicity.
In test [4] the target is Voltage-gated potassium channel subunit beta-2 (Rattus norvegicus) (UniProt P62483). Kind of test: KvBeta enzyme negative modulators, primary screen, biochemical, NADPH fluorescence (AID 622;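 active = fluorescence slope higher than the sample average by over 3 SD, cut at about -0.22 in these data, passing the limit was not always enough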;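 note: slope of raw intensity against log time taken from 70 to 1610 s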). To be noted: recombinant KvBeta, 4-cyanobenzaldehyde reduction, at 10 µM, stronger effect = higher value.
Voltage-gated potassium channel subunit beta-2 (Rattus norvegicus), sequence (P62483 whole entry, looked up): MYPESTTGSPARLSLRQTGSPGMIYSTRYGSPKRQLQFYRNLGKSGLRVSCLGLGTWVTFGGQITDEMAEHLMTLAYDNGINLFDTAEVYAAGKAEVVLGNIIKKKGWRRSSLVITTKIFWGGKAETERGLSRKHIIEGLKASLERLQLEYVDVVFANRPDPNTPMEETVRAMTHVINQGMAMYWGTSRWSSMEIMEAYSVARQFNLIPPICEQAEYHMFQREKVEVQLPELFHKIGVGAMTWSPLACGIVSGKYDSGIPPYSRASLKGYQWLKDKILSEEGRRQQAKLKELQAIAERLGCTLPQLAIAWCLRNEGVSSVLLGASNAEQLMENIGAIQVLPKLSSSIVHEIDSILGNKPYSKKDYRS
Test [5] has the same target. Put plainly: KvBeta positive modulators, primary screen, biochemical, NADPH fluorescence (AID 623;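 active = NADPH fluorescence slope more negative than the mean of all samples by about 3 SD, 99.7% confidence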;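 note: fluorescence intensity change per second fitted from 20 to 320 s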). To be noted: Recombinant KvBeta, NADPH fluorescence decrease slope, 10 min; at 10 µM; stronger effect = lower value.
For test [6], the target named is Alpha-2C adrenergic receptor (Homo sapiens) (UniProt P18825). Kind of test: modulators of alpha2C/GIRK thallium flux, primary screen, cell-based, HEK293 alpha2C/GIRK1/2 (AID 624;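 active = fluorescence slope after compound addition differing from the mean of all screened samples at 99.7% confidence, in either direction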;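 note: slope of fluorescence ratio to pre-addition baseline per second over 15 to 24 s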). The conditions noted are these: thallium flux BTC fluorescence, at 10 µM, actives lie on both sides.
Alpha-2C adrenergic receptor (Homo sapiens), sequence (P18825 whole entry, looked up): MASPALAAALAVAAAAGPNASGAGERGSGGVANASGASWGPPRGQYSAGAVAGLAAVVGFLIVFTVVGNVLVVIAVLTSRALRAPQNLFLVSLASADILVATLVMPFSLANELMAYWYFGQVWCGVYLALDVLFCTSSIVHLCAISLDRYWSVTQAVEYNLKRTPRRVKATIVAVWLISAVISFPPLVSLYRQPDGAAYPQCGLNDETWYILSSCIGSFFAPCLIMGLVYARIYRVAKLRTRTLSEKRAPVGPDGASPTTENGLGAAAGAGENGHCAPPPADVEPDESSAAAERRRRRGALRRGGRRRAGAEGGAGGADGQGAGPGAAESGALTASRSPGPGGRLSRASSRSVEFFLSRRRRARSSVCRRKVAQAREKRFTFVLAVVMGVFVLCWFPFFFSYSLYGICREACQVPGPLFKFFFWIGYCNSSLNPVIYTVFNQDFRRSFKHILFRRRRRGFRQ
The nature of test [7]: inhibitors of Sendai virus-induced IRF3 signaling, primary screen, TLR/RLR signaling modifier project, cell-based, Sendai virus stimulus, luciferase, 10K MLSCN set (AID 602276;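 active = inhibition at or above 50% at 10 µM; inactive = inhibition below 50%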;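 note: firefly luciferase from ISG56 promoter only with Renilla not read in this screen; 0% = Sendai virus plus DMSO and 100% = medium plus DMSO without virus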). The conditions noted are these: HEK293 RL24 IRF3 luciferase reporter, at 10 µM, stronger effect = higher value. (In general: In a reporter assay the amount or activity of a reporter protein is the signal.)
Test [8] can be described thus: inhibitors of poly I:C-induced TLR3 signaling, primary screen, cell-based, poly I:C stimulus, luciferase, 10K MLSCN set (AID 602277). The conditions noted are these: HEK293-TLR3 RL24 IRF3 luciferase reporter, at 10 µM, stronger effect = higher value.

Active and inactive are the calls of the source.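 Rule for the calls, unless noted: active = inhibition of the reporter signal at or above 50%; inactive = inhibition below 50%.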

In general, inhibition refers to the relative decrease from the control value, in per cent. With `Nc1nnnn1/N=C/c1ccccc1OCc1ccccc1`, the cell count in test [1] came to 474. The inhibition in test [1] was 4.5% (inactive); in test [3] it was -283% (inactive); in test [7], 7.71% (inactive); in test [8], 0.143% (inactive). Moreover, in test [2], the inhibition of aggregation was -2.8% (inactive). The figures for the nuclei count in test [2] and in test [3] were 101% and 138%, respectively. Moreover, the fluorescence slope in test [4] is -0.496 (inactive). For the same molecule, the NADPH fluorescence slope in test [5] is -4.4e-05 (inactive). Also, the slope in test [6] is 0.00612 (inactive).
Consider `Cc1c(C(=O)O)c(-c2ccccc2)nn1-c1ccccc1`, for which, in test [1], the cell count is 119. Besides, the inhibition in test [1] was 12.1% (inactive); in test [3] it was -11.7% (inactive); in test [7], 15% (inactive); in test [8], -3.71% (inactive). For the same molecule, the inhibition of aggregation in test [2] was 3.2% (inactive). Besides, the nuclei count in test [2] was determined as 85.6%; in test [3] it was 127%. The fluorescence slope in test [4] was -0.39 (inactive). Also, the NADPH fluorescence slope in test [5] was -0.000126 (inactive). Moreover, in test [6], the slope is 0.00692 (inactive).
Regarding `COc1ccc(Cl)cc1S(=O)(=O)N1CCN(c2ccc(F)cc2)CC1`, in test [1], the cell count came to 657. Besides, the inhibition in test [1] is -1.1% (inactive); in test [3], 36.7% (inactive); in test [7], 46.4% (inactive); in test [8], 0.0275% (inactive). Moreover, the inhibition of aggregation in test [2] was -29.1% (inactive). For the same molecule, the nuclei count is 101% in test [2] and 137% in test [3]. Further, in test [4], the fluorescence slope was -0.319 (inactive). Also, the NADPH fluorescence slope in test [5] was -1.3e-05 (inactive). Moreover, the slope in test [6] was 0.00495 (inactive).
For `COc1cc(CN2CCC(C(=O)NC3CCCC3)CC2)ccc1O`, the cell count in test [1] amounted to 755. Further, the inhibition in test [1] was -5.5% (inactive); in test [3], -29.8% (inactive); in test [7] it was 4.81% (inactive); in test [8] it was 13.9% (inactive). Besides, the inhibition of aggregation in test [2] was -13.7% (inactive). The nuclei count in test [2] is 64.3%; in test [3] it was 124%. Also, the fluorescence slope in test [4] was -0.344 (inactive). In test [5], the NADPH fluorescence slope was -3.9e-06 (inactive). Moreover, the slope in test [6] is 0.00666 (inactive).
Consider `COCCNS(=O)(=O)c1cc(F)ccc1OC`, for which the cell count in test [1] amounted to 782. Further, the inhibition in test [1] was -6.6% (inactive); in test [3] it was -62.4% (inactive); in test [7] it was -4.54% (inactive); in test [8], 25.9% (inactive). In test [2], the inhibition of aggregation was -2.8% (inactive). The values for the nuclei count in test [2] and in test [3] were 113% and 111%, respectively. Moreover, the fluorescence slope in test [4] was -0.481 (inactive). In test [5], the NADPH fluorescence slope is -3.4e-05 (inactive). For the same molecule, the slope in test [6] was 0.00632 (inactive).
For the molecule `CCOC(=O)N1CCC(N2CC34C=CC(O3)C(C(=O)O)C4C2=O)CC1` (centres undefined), in test [1], the cell count is 811. Besides, the inhibition was 4.4% (inactive) in test [1], -9.6% (inactive) in test [3], 4.63% (inactive) in test [7] and 12.4% (inactive) in test [8]. Besides, the inhibition of aggregation in test [2] is 14.5% (inactive). The nuclei count in test [2] came to 106%; in test [3] it was 114%. For the same molecule, the fluorescence slope in test [4] is -0.552 (inactive). Also, the NADPH fluorescence slope in test [5] was 2.3e-05 (inactive). Besides, the slope in test [6] is 0.00719 (inactive).
With `COc1ccc(C2CC(c3cccc(C)c3)n3ncnc3N2)cc1` (centres undefined), the cell count in test [1] was 595. The inhibition in test [1] was 5.1% (inactive); in test [3] it was 4% (inactive); in test [7], -16.2% (inactive); in test [8], 2.59% (inactive). In addition, the inhibition of aggregation in test [2] was 0% (inactive). Besides, the nuclei count was determined as 97.8% in test [2] and 111% in test [3]. Also, the fluorescence slope in test [4] is -0.569 (inactive). Also, the NADPH fluorescence slope in test [5] was 1.9e-05 (inactive). The slope in test [6] was 0.00625 (inactive).
With `CCNc1nc(N2CCOCC2)nc(N(c2ccccc2)c2ccccc2)n1`, the cell count in test [1] came to 324. For the same molecule, the inhibition is 8.2% (inactive) in test [1], -3.9% (inactive) in test [3], 9.87% (inactive) in test [7] and 28.5% (inactive) in test [8]. For the same molecule, the inhibition of aggregation in test [2] is -29.1% (inactive). Further, the nuclei count was determined as 93.3% in test [2] and 101% in test [3]. The fluorescence slope in test [4] was -0.388 (inactive). Further, the NADPH fluorescence slope in test [5] is -5.9e-05 (inactive). The slope in test [6] was 0.00355 (inactive).
Regarding `COc1ccccc1OCCOCCn1cnc2ccccc2c1=O`, the cell count in test [1] stood at 561. The inhibition in test [1] is -2.8% (inactive); in test [3], 2.6% (inactive); in test [7], 10.3% (inactive); in test [8], 12.5% (inactive). Moreover, in test [2], the inhibition of aggregation is 24.9% (inactive). Besides, the nuclei count stood at 79.3% in test [2] and 94.4% in test [3]. Besides, the fluorescence slope in test [4] was -0.488 (inactive). In test [5], the NADPH fluorescence slope was -4.9e-05 (inactive). Besides, the slope in test [6] was 0.00575 (inactive).
In the case of `CCn1c(SCC(=O)Nc2cccc(C)c2)nc2c(c1=O)SC(C)C2` (centres undefined), the cell count in test [1] amounted to 576. Besides, the inhibition was -3.4% (inactive) in test [1], -11.7% (inactive) in test [3], 12.1% (inactive) in test [7] and 25.9% (inactive) in test [8]. Further, the inhibition of aggregation in test [2] is 40.7% (inactive). For the same molecule, the nuclei count in test [2] came out at 85.6%; in test [3] it was 86%. The fluorescence slope in test [4] is -0.537 (inactive). Also, in test [5], the NADPH fluorescence slope was -4.6e-05 (inactive). Moreover, in test [6], the slope was 0.00615 (inactive).
As to `CCOC(=O)N1CCN(C(=O)c2ccc3c(=O)n(Cc4ccc(OC)cc4)c(=S)[nH]c3c2)CC1`, the cell count in test [1] was found to be 475. In addition, the inhibition in test [1] was -17% (inactive); in test [3], 2.4% (inactive); in test [7] it was 11.9% (inactive); in test [8] it was 10% (inactive). In addition, the inhibition of aggregation in test [2] was 45.2% (active). For the same molecule, the nuclei count came to 59.2% in test [2] and 88.2% in test [3]. In addition, the fluorescence slope in test [4] was -0.496 (inactive). Besides, the NADPH fluorescence slope in test [5] was -2.2e-05 (inactive). Further, the slope in test [6] was 0.00659 (inactive).
As for `CCc1ccccc1-n1c(SCC(=O)N2CCCC2)nnc1-c1ccccn1`, the cell count in test [1] stood at 484. Further, the inhibition was 2.5% (inactive) in test [1], -11.2% (inactive) in test [3], -2.19% (inactive) in test [7] and 4.38% (inactive) in test [8]. Besides, the inhibition of aggregation in test [2] is -5.8% (inactive). Besides, the figures for the nuclei count in test [2] and in test [3] were 116% and 104%, respectively. Also, the fluorescence slope in test [4] is -0.524 (inactive). Also, the NADPH fluorescence slope in test [5] is 5e-05 (inactive). For the same molecule, the slope in test [6] is 0.00548 (inactive).
`COc1ccc(C)cc1NC(=O)CSc1nnnn1Cc1ccccc1`: the cell count in test [1] was 709. Also, the inhibition in test [1] was -1.6% (inactive); in test [3] it was 8.3% (inactive); in test [7], -7.12% (inactive); in test [8] it was 13.4% (inactive). The inhibition of aggregation in test [2] was -27.3% (inactive). Besides, the nuclei count in test [2] came to 107%; in test [3] it was 124%. Moreover, the fluorescence slope in test [4] was -0.528 (inactive). Besides, the NADPH fluorescence slope in test [5] is -1.1e-05 (inactive). The slope in test [6] is 0.00685 (inactive).
Consider `COc1cccc(N2CCN(CC(=O)Nc3nnc(-c4ccccc4)s3)CC2)c1`, for which, in test [1], the cell count came to 417. The inhibition was 0.2% (inactive) in test [1], -120% (inactive) in test [3], 16% (inactive) in test [7] and 22% (inactive) in test [8]. Besides, in test [2], the inhibition of aggregation is 2.3% (inactive). Also, the nuclei count in test [2] came to 105%; in test [3], 118%. Besides, the fluorescence slope in test [4] is -0.472 (inactive). The NADPH fluorescence slope in test [5] was 8.2e-07 (inactive). The slope in test [6] is 0.00594 (inactive).
